Measurements published in PubChem BioAssay.
The source made the active and inactive calls.

Assays:
[1] = test system: Plasmodium falciparum Sir2 (PF13_0152, Sir2A); assay: pfSir2 binders on small-molecule microarrays, primary screen, biochemical, small-molecule microarray, 635 nm fluorescence (AID 1098); conditions: small-molecule microarray binding, fluorescence 635 nm; higher = more signal;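 further: score merges spot fluorescence intensity with its signal-to-noise ratio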
[2] = small-molecule microarray binders of probe aDKK1, primary screen, biochemical, biotinylated probe, 635/667 nm fluorescence (AID 1099); conditions: higher = more signal;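 further: score merges 667nm spot fluorescence with signal to noise across triplicate slides; reference of the scale not given here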
[3] = small-molecule microarray binders of probe aCHRDL2, primary screen, biochemical, biotinylated probe, 635/667 nm fluorescence (AID 1100); conditions: higher = more signal
[4] = splicing luciferase reporter signal modulators, primary screen, spliceosome inhibition project, cell-based, HEK293, splice +/- reporter (AID 1101); conditions: luminescence, 24 h, higher = more signal, called active from +8 up or from −8 down;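 further: HEK293 cells carrying a splicing-competent luciferase reporter gene; test concentration not given here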
[5] = target: Fibroblast growth factor 10 (Homo sapiens) (UniProt O15520); assay: FGF10 binders on small-molecule microarrays, primary screen, biochemical, small-molecule microarray, 635 nm fluorescence (AID 1102); conditions: FGF10 binding, fluorescence 635 nm, higher = more signal
Fibroblast growth factor 10 (Homo sapiens), sequence (O15520 whole entry, looked up): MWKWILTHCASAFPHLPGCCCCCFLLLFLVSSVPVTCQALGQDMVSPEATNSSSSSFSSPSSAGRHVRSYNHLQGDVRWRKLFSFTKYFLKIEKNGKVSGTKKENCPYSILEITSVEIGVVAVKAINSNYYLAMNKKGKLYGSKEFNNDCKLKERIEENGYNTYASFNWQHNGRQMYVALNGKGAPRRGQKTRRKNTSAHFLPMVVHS

[6] = test system: glycogen synthase kinase-3 (GSK3A per assay name; protocol says GSK3B); assay: GSK3 binders on small-molecule microarrays, primary screen, biochemical, small-molecule microarray, 635 nm fluorescence, GSK3A (AID 1103); conditions: small-molecule microarray binding, fluorescence 635 nm; higher = more signal; further: the record names both GSK3A and GSK3B
[7] = target: Epidermal growth factor receptor (Homo sapiens) (UniProt P00533); assay: EGFR binders on small-molecule microarrays, primary screen, biochemical, small-molecule microarray, 635 nm fluorescence (AID 1104); conditions: EGFR binding, higher = more signal;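 further: score merges 667 nm emission intensity with spot signal to noise over triplicate slides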
Epidermal growth factor receptor (Homo sapiens), sequence (P00533 whole entry, looked up): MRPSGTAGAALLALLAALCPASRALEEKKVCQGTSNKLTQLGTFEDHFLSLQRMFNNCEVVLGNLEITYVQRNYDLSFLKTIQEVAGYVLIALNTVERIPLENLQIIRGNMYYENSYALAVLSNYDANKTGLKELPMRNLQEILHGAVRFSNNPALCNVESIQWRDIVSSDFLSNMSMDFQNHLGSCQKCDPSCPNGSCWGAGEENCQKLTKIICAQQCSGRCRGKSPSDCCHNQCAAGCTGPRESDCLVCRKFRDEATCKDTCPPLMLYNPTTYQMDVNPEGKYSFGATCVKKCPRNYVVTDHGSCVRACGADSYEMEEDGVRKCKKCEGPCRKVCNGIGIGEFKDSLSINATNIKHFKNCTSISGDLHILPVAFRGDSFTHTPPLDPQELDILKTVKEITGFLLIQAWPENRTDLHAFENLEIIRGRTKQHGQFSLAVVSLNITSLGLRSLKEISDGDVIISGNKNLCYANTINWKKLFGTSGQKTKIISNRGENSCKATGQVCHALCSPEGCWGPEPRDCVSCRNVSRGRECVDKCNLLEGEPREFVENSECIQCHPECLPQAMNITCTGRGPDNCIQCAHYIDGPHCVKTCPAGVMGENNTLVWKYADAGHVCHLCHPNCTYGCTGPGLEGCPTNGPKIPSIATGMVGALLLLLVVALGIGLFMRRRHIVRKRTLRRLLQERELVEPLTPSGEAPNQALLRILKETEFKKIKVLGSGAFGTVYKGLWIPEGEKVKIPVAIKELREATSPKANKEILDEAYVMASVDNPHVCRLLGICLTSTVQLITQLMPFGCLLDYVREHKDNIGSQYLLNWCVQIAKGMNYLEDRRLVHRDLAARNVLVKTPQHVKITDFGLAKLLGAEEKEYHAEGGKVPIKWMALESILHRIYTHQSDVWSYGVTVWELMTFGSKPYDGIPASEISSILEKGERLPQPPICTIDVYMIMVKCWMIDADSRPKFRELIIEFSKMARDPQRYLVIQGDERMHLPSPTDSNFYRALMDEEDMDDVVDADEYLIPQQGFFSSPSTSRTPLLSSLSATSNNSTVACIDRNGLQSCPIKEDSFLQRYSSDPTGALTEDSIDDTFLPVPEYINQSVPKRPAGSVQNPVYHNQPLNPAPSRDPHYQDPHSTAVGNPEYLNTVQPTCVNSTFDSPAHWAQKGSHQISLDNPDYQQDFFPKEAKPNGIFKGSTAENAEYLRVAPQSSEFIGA

[8] = target: Follistatin-related protein 3 (Homo sapiens) (UniProt O95633); assay: FSTL3 binders on small-molecule microarrays, primary screen, biochemical, small-molecule microarray, 635 nm fluorescence (AID 1105); conditions: FSTL3 binding, higher = more signal;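 further: score merges emission near 667 nm and signal to noise per printed spot across three slides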
Follistatin-related protein 3 (Homo sapiens), sequence (O95633 whole entry, looked up): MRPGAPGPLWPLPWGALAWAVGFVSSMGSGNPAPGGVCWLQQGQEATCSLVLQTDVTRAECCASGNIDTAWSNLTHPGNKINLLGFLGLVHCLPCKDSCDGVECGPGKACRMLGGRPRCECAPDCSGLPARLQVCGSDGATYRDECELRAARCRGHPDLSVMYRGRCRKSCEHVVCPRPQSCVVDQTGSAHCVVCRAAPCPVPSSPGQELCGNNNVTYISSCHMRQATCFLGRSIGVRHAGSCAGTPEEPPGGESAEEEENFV

[9] = target: Dickkopf-related protein 1 (Homo sapiens) (UniProt O94907); assay: DKK1 binders on small-molecule microarrays, primary screen, biochemical, small-molecule microarray, 635 nm fluorescence scan (AID 1106); conditions: DKK1 binding, higher = more signal;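 further: score merges emission near 667 nm with signal to noise over three replicate slides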
Dickkopf-related protein 1 (Homo sapiens), sequence (O94907 whole entry, looked up): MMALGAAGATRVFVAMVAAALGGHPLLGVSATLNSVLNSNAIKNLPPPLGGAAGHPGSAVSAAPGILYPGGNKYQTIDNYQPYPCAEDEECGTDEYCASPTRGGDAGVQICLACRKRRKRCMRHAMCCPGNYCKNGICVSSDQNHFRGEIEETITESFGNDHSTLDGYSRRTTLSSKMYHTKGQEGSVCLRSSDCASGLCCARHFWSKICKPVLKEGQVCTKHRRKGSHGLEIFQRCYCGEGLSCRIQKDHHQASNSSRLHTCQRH

[10] = test system: Inhibin beta A chain (activin A); assay: INHBA (activin A) binders on microarrays, primary screen, biochemical, small-molecule microarray, 635 nm fluorescence scan (AID 1107); conditions: small-molecule microarray binding, higher = more signal;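 further: mouse activin A protein probed at 4.33 µg/mL on printed slides; score merges bound-protein fluorescence near 667 nm with spot signal-to-noise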

| SMILES | composite z-score [1] | composite z-score [2] | composite z-score [3] | z-score [4] | composite z-score [5] | composite z-score [6] | composite z-score [7] | composite z-score [8] | composite z-score [9] | composite z-score [10] |
| --- | --- | --- | --- | --- | --- | --- | --- | --- | --- | --- |
| CCN1C(C)=C(C(=O)OC)[C@@H](c2ccccc2)N2C(=O)[C@](O)(C(=O)OC)[C@@H](c3ccccc3)C(C(=O)c3ccccc3)=C12 | 0.689 | 0.0153 | -0.396 | -2.45 (inactive) | 0.436 | 0.779 | 0.385 | 0.363 | 0.812 | -0.411 |
| O=C1OCC=C[C@H]2OC34C=CCN(Cc5ccccc5)C(=O)[C@H]3N(CCO)C(=O)[C@@H]4[C@@H]12 (stereo not given in full) | 1.89 | -0.227 | 0.679 | -0.632 (inactive) | -1.09 | -1.46 | -0.435 | -0.596 | -0.965 | 0.0484 |
| COc1ccc([Si](C)(C)[C@@H]2[C@@H](CCO)O[C@]3(C(=O)N(Cc4ccccc4)c4ccccc43)[C@H]2C)cc1 | 0.183 | -0.18 | -0.455 | -0.535 (inactive) | 0.633 | 0.16 | 0.187 | 0.174 | 0.104 | -0.0249 |
| COCCOC(=O)N1C(=O)[C@@]2(c3ccccc31)[C@H](C(=O)N1CCc3cc(OC)c(OC)cc3C1)[C@H]1C(=O)O[C@H](c3ccccc3)[C@H](c3ccccc3)N1[C@@H]2c1ccccc1OCCO | 1 | 0.401 | 0.339 | -0.237 (inactive) | 0.626 | 1.28 | 0.329 | 0.606 | 0.214 | 0.635 |
| CN(C)c1ccc(C(O)C2C=CC3C(=O)NC(=O)C3N2Nc2ccc(Cl)cc2Cl)cc1 (stereo not given) | 0.189 | 0.88 | 1.09 | 0.701 (inactive) | 0.356 | 0.121 | -0.789 | 0.554 | -0.336 | 1.43 |
| C=CCN1C(=O)[C@@]2(Cc3ccccc3)N=C(c3ccc(OCCCO)cc3)O[C@H]2c2ccccc21 | 1.59 | 1.07 | 1.19 | -0.298 (inactive) | 0.534 | 0.876 | 0.96 | 0.956 | 0.613 | 0.965 |
| CCOC(=O)C[C@H]1[C@H](OC(=O)c2ccccc2-c2ccccc2)[C@@H](NC(=O)C2CCCCC2)c2cc(OCCCO)ccc2N1C(=O)c1ccccc1 | 0.253 | -0.116 | -0.489 | -1.02 (inactive) | 1.43 | 0.524 | 0.797 | 0.437 | 0.436 | 0.16 |
| C=CCNC(=O)[C@H]1[C@@H]2C(=O)O[C@@H](c3ccccc3)[C@@H](c3ccccc3)N2[C@@H](c2ccccc2OCCO)[C@]12C(=O)N(C(=O)OCCOC)c1ccc(C#CCNC(N)=O)cc12 | 1.28 | 0.607 | 0.802 | -0.294 (inactive) | 0.471 | 0.843 | 0.158 | 0.507 | 0.111 | 0.889 |
| Cc1ccc(S[C@]2(C(=O)NC3CC3)CC(=O)N(Cc3cc(C(F)(F)F)cc(C(F)(F)F)c3)[C@@H]2c2ccc(CO)cc2)cc1 | 0.259 | -0.212 | 0.0275 | 0.434 (inactive) | 0.295 | 0.57 | 0.196 | 0.811 | 0.245 | 0.709 |
| COCCOC(=O)N1C(=O)[C@@]2(c3cc(C#CCCO)ccc31)[C@H](c1ccc(OCCO)cc1)N1[C@H](c3ccccc3)[C@H](c3ccccc3)OC(=O)[C@H]1[C@@H]2C(=O)NC[C@H](O)c1ccccc1 | 1.3 | 0.0564 | -0.0641 | -0.6 (inactive) | 1.31 | 1 | 0.776 | 1.41 | 0.923 | 0.701 |
| C=C(CCCC)/C(=C/C[C@@H](OC(=O)c1ccncc1)c1ccc(CO)o1)c1cnc2ccccc2c1 | 0.201 | 0.144 | -0.524 | 0.0419 (inactive) | 1.48 | 1.32 | 1.36 | 1.62 | 1.53 | 1.82 |
| CO[C@H]1O[C@H](CO)[C@@H](OC(=O)Nc2ccc3c(c2)OCO3)[C@H](OC(=O)Nc2ccccc2)[C@@H]1OC(=O)Nc1ccccc1 | 0.966 | 0.0085 | 0.0249 | -0.788 (inactive) | 1.46 | 1.16 | -0.228 | 0.479 | -0.0463 | -0.0204 |
| COc1cc(Cc2cc3c(c(CCc4ccccc4)n2)[Si](C(C)C)(C(C)C)OC3)cc(OC)c1OC | -0.132 | -0.106 | -0.471 | -0.212 (inactive) | 0.367 | -0.034 | 0.0831 | 0.499 | 0.164 | 0.679 |
| O=C1OCC=C[C@H]2OC34C=CCN(Cc5ccccc5)C(=O)[C@H]3N(CCCCCO)C(=O)[C@@H]4[C@@H]12 (stereo not given in full) | 1.41 | -0.212 | 0.528 | -1.45 (inactive) | -0.606 | -0.447 | -1.36 | -0.647 | -1.01 | 0.18 |
| CCCC=C(CCC)[C@@H](NC(=O)c1ccc(C(F)(F)F)cc1)c1ccccc1 | 0.658 | 0.559 | 0.622 | -3.52 (inactive) | -0.433 | 0.662 | -0.405 | 0.0071 | -0.446 | 0.0953 |
| CCCC[C@@H]1C[C@H]1[C@@H](NC(=O)c1cccs1)c1ccc(Cl)cc1 | 0.509 | 0.517 | 0.943 | -2.23 (inactive) | -1.5 | -1.13 | -1.34 | -2.23 | -1.75 | 0.269 |
| C[C@]1(C(=O)NCCN2CCOCC2)c2ccccc2C(=O)N(Cc2ccccc2)[C@H]1c1ccc(CO)cc1 | 1.59 | -0.082 | 0.606 | -0.675 (inactive) | -0.632 | -0.748 | -0.491 | -0.824 | -0.396 | 0.519 |
| CO[C@H]1COC(=O)[C@H](Cc2ccccc2)NC(=O)CC=C[C@@H](C)[C@H](OC)COC(=O)CC=C[C@@H]1C | 0.143 | 0.077 | -0.473 | -0.875 (inactive) | 0.323 | 0.418 | 0.44 | 0.532 | 0.898 | -0.405 |
| CSCC[C@@H]1NC(=O)CC=C[C@@H](C)COC(=O)[C@H](CCSC)NC(=O)CC=C[C@@H](C)COC1=O | -0.191 | -0.396 | -0.607 | -1.02 (inactive) | 0.435 | 0.0287 | 0.434 | 0.678 | 1.12 | -0.149 |
| O=C1c2ccccc2[C@](Cc2ccccc2I)(C(=O)NCc2ccccc2)[C@H](c2ccc(CO)cc2)N1Cc1ccccc1C(F)(F)F | 0.74 | 0.606 | 1.11 | -0.984 (inactive) | -0.881 | -1.42 | -1.39 | -1.27 | -2.07 | 0.623 |
| C[C@@H]1CC[C@H]2C(=O)N3[C@@H](CC[C@@H](C)[C@@H]3c3cccc(N4CCOCC4)c3)C(=O)N2[C@H]1c1cccc(Br)c1 | 1.1 | 0.113 | 0.26 | 0.0479 (inactive) | 0.695 | 0.989 | 0.31 | 0.53 | 0.327 | 0.6 |
| C=CCC(OC(C)=O)[C@@H]1[C@@H](N(Cc2cc3ccccc3o2)C(=O)Cc2ccc(F)cc2)c2cc(OCCCO)ccc2N1C(=O)c1ccc(-c2ccccc2)cc1 (stereo not given in full) | -0.271 | -0.168 | 0.512 | -1.05 (inactive) | -0.251 | -0.708 | -0.162 | -0.346 | 0.0578 | 1.18 |
| C[C@@H]1NC(=O)[C@H](Cc2ccccc2)NC(=O)[C@@]23C(=O)N[C@@H](Cc4ccccc4)C2[C@H](C)[C@@]2(C)O[C@H]2C3/C=C/C/C=C\CNC1=O (stereo not given in full) | 1.04 | -0.277 | -0.533 | -0.212 (inactive) | -0.356 | -1.48 | -0.202 | -0.0037 | 0.515 | 0.944 |
